# Screening results as filed in PubChem BioAssay.
# LMNA splice mod: LMNA splicing modulation; HeLa LMNA splicing GFP/RFP minigene ratio, 48 h; Potency, µM (titrated, usually from 46.1 µM), inactives show at the top dose ratio change, negative = inhibition, most hits filed as inhibitors; hit rate 0.01% among 200,000; AID 1487; active means well fitted inhibition curve with a large enough effect in the signal ratio, with a control signal flat, not every such curve was filed as active; inconclusive means small, poorly fitted or top-dose-only effect, or effect the other way, or a change in a side signal; the % refers to the signal ratio; further: on the % scale 0 is the no-effect control and ±100 the full control effect
#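 S3 HeLa stable clones carrying a lamin A-EGFP splicing minigene plus DsRed2 were seeded at 600 cells/well in Opti-MEM with 2% FBS, pin-dosed and incubated 48 h at 37°C. Acumen cytometry (488 nm) gave the GFP/RFP total-intensity ratio.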
# HttQ103 aggreg: mutant huntingtin aggregation inhibition | PC12 HttQ103-GFP aggregates, Acumen cytometry, 40 h | Potency, µM (series often up to 46.1 µM), for the others: at the highest dose activity change, negative = inhibition, usual class: inhibitors | hit rate 1.1% among 220,000 | AID 1688; active means well fitted curve in the direction sought with a large enough effect; inconclusive means small, poorly fitted or top-dose-only effect, or another doubt; inactive means no such curve, though single readings can be large; an effect the other way counts as inactive or inconclusive; further: on the % scale 0 is the no-effect control and ±100 the full control effect; nearly all actives have a fitted effect of over 60% in size
#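 Using laser scanning cytometry, GFP-positive aggregates were counted after lysis of PC12 cells induced with 100 nM tebufenozide to express HTT exon 1 Q103–GFP. Compounds were tested in titration.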
# ALDH1A1 inh: blocks purified human ALDH1A1 activity; P00352; Purified ALDH1A1, NADH fluorescence, propionaldehyde substrate; Potency, µM (titrated, usually from 75.3 µM), for inactives: at the top dose activity, negative = inhibition, usual class: inhibitors; hit rate 7.3% among 220,000; AID 1030;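 further: plate controls were no enzyme wells and a reference inhibitor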
# Target sequence (P00352 whole entry, looked up): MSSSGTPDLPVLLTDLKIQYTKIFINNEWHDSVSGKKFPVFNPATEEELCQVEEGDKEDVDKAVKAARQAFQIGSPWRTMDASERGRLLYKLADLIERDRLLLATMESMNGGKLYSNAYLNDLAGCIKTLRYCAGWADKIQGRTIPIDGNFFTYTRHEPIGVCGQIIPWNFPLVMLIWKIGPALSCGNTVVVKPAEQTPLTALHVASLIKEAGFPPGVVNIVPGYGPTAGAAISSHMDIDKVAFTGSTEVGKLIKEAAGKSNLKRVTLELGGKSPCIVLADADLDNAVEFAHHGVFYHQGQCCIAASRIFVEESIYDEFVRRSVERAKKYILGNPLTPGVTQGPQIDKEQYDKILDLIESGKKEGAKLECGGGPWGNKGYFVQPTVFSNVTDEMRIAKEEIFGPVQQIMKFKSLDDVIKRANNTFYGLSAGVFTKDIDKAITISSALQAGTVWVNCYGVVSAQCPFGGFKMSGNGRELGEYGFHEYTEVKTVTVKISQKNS
# HPGD block: HPGD (human) dehydrogenase inhibition; Potency, µM, for the others: top-dose activity change, negative = inhibition, most hits filed as inhibitors; purified HPGD, NADH fluorescence kinetic, PGE2 substrate; P15428; hit rate 4.3% among 150,000; further: on the % scale 0 is the no-effect control and ±100 the full control effect
# Target sequence (P15428 whole entry, looked up): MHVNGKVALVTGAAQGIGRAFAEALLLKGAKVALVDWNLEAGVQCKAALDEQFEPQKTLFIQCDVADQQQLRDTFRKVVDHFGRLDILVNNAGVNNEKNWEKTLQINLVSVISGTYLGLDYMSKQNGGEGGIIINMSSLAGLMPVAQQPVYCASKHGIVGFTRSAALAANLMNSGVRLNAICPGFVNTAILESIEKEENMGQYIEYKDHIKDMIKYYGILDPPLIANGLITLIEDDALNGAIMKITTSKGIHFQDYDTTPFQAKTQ
#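 NADH formation kinetics: reaction with 30 uM PGE2 and 1 mM NAD+ (final), 20 nM enzyme, Tris-HCl pH 8 with Tween 20, after 15 min compound preincubation at room temperature. Fluorescence change, last versus first of five reads.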
# HTT cytoprotect: cytoprotection in Huntington HTT-Q103 PC12 cell model; Potency, µM (titrated, usually from 56.4 µM), for inactives: cytoprotection (ATP increase), usual class: activators; PC12 HTT-Q103 induced, cytoprotection, ATP luminescence, 40 h; hit rate 0.14% among 230,000; active means well fitted curve in the direction sought with a large enough effect; inconclusive means small, poorly fitted or top-dose-only effect, or another doubt; inactive means no such curve, though single readings can be large; an effect the other way counts as inactive or inconclusive; further: % of control where 0% means no effect; nearly all actives have a fitted effect of over 45% in size
#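 Huntington model: PC12 line, ecdysone-inducible HTTQ103 exon1–GFP, tebufenozide 100 nM. Test articles in a dose series. Endpoint luminescence from cellular ATP.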
# KDM4E inh: inhibitors of human JMJD2E histone demethylase; Potency, µM (titrated, usually from 57.1 µM), for inactives: at the highest dose activity change, negative = inhibition, usual class: inhibitors; hit rate 1.6% among 230,000; JMJD2E catalytic domain, FDH-coupled NADH fluorescence (FDH is formaldehyde dehydrogenase); B2RXH2; AID 2147;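 further: 0% = wells with enzyme and -100% = buffer wells without enzyme; nearly all actives have a fitted effect of over 50% in size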
# Numbers without * were called inactive; u = inconclusive; x = no result shown; [ ] = dose if it differs, or a comment. Sampled rows, rich in hits. Any-hit rate of the full collection: about 9.2%. Unless noted, the call rests on the fitted dose curve; in most records, active means well fitted inhibition curve with a large enough effect (not every such curve was filed as active); inconclusive means small, poorly fitted or top-dose-only effect, or another doubt; inactive means no such curve, though single readings can be large or run the other way. Potency means the concentration at half of the fitted maximal effect.
SMILES,LMNA splice mod,HttQ103 aggreg,ALDH1A1 inh,HPGD block,HTT cytoprotect,KDM4E inh
CC1CCCC/C1=N\NC(=S)NCCc1ccccc1 (stereo not given),x,u,14µM*,x,u,5%
O=C(NCC(=O)N(Cc1ccc(F)cc1)C(C(=O)NC1CCCC1)c1ccco1)c1ccco1 (stereo not given),u,-10%,-11%,-1%,10%,-3%
CC1CC(C)CN(C(=O)c2ccc(CSc3nc4ccncc4[nH]3)cc2)C1 (stereo not given),u,-23%,0%,5.6µM*,x,14%
Oc1ccc2ccccc2c1CN(Cc1c(O)ccc2ccccc12)C1CCCCC1,x,x,u,-3%,-8%[10 µM],x
COc1ccc(OC)c(NC(=O)c2ccc(CSc3ncccn3)cc2)c1,u,8%[9.22 µM],0%,x,4%[10 µM],2%
CCOC(=O)C(C)Sc1nc2c(c(=O)[nH]c(=O)n2C)n1C/C=C(/C)Cl (stereo not given),-1%,11%,7.1µM*,22µM*,-1%[0.074 µM],-7%
COc1ccc2c(c1OC)C(Cc1ccccc1)N1CCc3cc4c(cc3C1=C2)OCO4 (stereo not given),x,x,u,u,-43%[1.9 µM],-2%
CC(=O)C1(O)Cc2c(O)c3c(c(O)c2C(OC2CC(N)C(O)C(C)O2)C1)C(=O)c1c(O)cccc1C3=O (stereo not given),x,1µM*,x,x,-24%,x
COc1ccc(/C=N/NC(=O)c2nc(-c3ccccc3)n(-c3ccccc3)n2)c(O)c1,u,-31%,u,-21%,x,18µM*
C[C@H]1COC(=O)[C@H]2CCCN2C(=O)[C@@H](C)COC(=O)[C@H]2CCCN2C1=O,x,x,-8%[13.5 µM],x,-70%[10 µM],x
COC(=O)CC1C(C)(C)C(=O)C2CC3=C4CC(=O)OC(c5ccoc5)[C@]4(C)CCC3[C@@]1(C)C2=O (stereo not given in full),x,x,-6%,0%,-26%,-4%
N[C@H](CS)C(=O)O,x,x,-11%,x,-2%,x
O=C(O)CCc1nc(-c2ccccc2-n2cccc2)no1,x,x,u,u,2%[10 µM],x
CCOC(=O)c1cc(C)nc(SC)c1C#N,x,17%[9.22 µM],40µM*,x,2%[10 µM],u
COc1ccc(NC(=S)N2CCN(c3ccccn3)CC2)cc1OC,u,13%,25µM*,x,1%[10 µM],-6%
CCOc1cccc(NC(=O)Cc2cccs2)c1,16%,-13%,-3%,-15%,-5%,-6%
CCC(C)[C@H](NC(=O)NCc1ccco1)C(=O)OC (stereo not given in full),x,15%[9.22 µM],13µM*,x,6%[10 µM],2%
COc1ccc(C2=CC(=O)OC3(CCCC3)O2)cc1,3%,u,13µM*,-5%,-5%[10 µM],-7%
O=C1CNC(=O)/C(=C/c2cccs2)N1,x,18%,-5%,x,x,3%
COC(=O)NC(/C(C(=O)OC)=C(\C)NCc1ccccc1)c1ccc2ccccc2c1 (stereo not given),x,x,3.5µM*,x,-2%[10 µM],x
COC(=O)C1=C(C)OC(N)=C(C#N)C1c1cc(C)sc1C (stereo not given),5%,13%[9.22 µM],u,28µM*,18%,7%
CCOc1ccc(NC(=O)CSc2nc3ccsc3c(=O)n2CCCCCC(=O)O)cc1,-4%[46 µM],x,x,x,x,x
N#Cc1cccc(-c2nc3cnc(Oc4cccc(Cl)c4)nc3n(C3CC3)c2=O)c1,u,x,25µM*,x,u,x
CCOCCCNC(=O)/C(C#N)=C/c1cc(C)c(O)c(C)c1,u,22%,10µM*,x,-21%,-1%
COc1ccccc1CNC(=S)NCCc1ccccc1,u,-4%,-3%,-12%,3.2µM*,4%
SMILES,LMNA splice mod,HttQ103 aggreg,ALDH1A1 inh,HPGD block,HTT cytoprotect,KDM4E inh
COc1ccc(-c2coc3cc(O)cc(O)c3c2=O)cc1,u,-1%,-3%,-21%,-25%[1.9 µM],u
COc1ccc(Nc2ncc3c(n2)CCN(Cc2ccccc2C)C3)c(OC)c1,5%[46 µM],x,x,x,x,x
CC(C)OCCCNC(=O)c1sc(=S)n(C)c1N,0%,18%,-96%,28µM*,-8%[0.074 µM],-13%
COc1ccc(OC)c(-n2c(-c3ccccc3)n[nH]c2=S)c1,8%,19%,u,u,-24%,-25%
Cc1cc(C)c(C#N)c(SCC(=O)C(C)(C)C)n1,30%,-24%,u,32µM*,-14%,-6%
COc1ccc(CNC(=O)COC(=O)CCC2CCCCC2)cc1,-7%,-10%,5.6µM*,x,3%[10 µM],-5%
COC(=O)CC[C@@H](C)[C@@H]1CC[C@@H]2[C@@H]3CC[C@H]4C[C@@H](O)CC[C@@]4(C)[C@@H]3CC[C@]21C,x,x,4%[13.5 µM],-9%,-1%[10 µM],x
CC1(OC(=O)c2ccc(Cl)nc2)C(=O)C=C2C=C(C3CC3)OC=C2C1=O (stereo not given),x,x,-1%,-2%,-37%,-4%
CCOC(=O)c1c(NC(=O)Nc2ccccc2)sc(C)c1C,1%,6%,-16%,-9%,-24%,-15%
COc1cc(/C=N/n2c(C)n[nH]c2=S)ccc1OCc1ccc(F)cc1,13%,20%,u,2.8µM*,-13%[10 µM],-13%
NS(=O)(=O)c1ccc(NC(=S)Nc2ccc(C(=O)N3CCCCC3)cc2)cc1,x,-1%,18µM*,x,-16%,-4%
O[C@@H]1[C@@H](OCc2ccccc2)OC[C@H](O)[C@@H]1O,x,x,0%[13.5 µM],-2%,22%[10 µM],x
Cc1ccccc1C(=O)NCCCCc1ccccc1,-1%,-31%,-15%,u,26%[10 µM],-3%
CN(C)S(=O)(=O)c1ccc(/C(O)=C2/C(=O)C(=O)N(Cc3cccnc3)C2c2cccs2)cc1 (stereo not given),x,-97%[9.22 µM],u,x,x,-9%
CN1CCN(c2ccccc2NC(=O)c2cccc([N+](=O)[O-])c2)CC1,x,11%,7%,x,-8%[10 µM],2%
O=C(O)CCC(=O)N1CCc2cc(S(=O)(=O)NCc3cccs3)ccc21,-2%,-15%,4%,25µM*,-17%,-2%
Cc1cc(C(=O)NN=C2CCCCCC2)c(C)o1,x,-20%[9.22 µM],x,x,0%[10 µM],14%
O=C(NNC(=O)c1cccnc1SCc1cccc([N+](=O)[O-])c1)c1ccc(F)cc1,u,u,-9%,-8%,3%[10 µM],4%
O=C(CSc1nc2c(sc3ccccc32)c(=O)n1-c1ccccc1)NCc1ccco1,u,2%,11µM*,-22%,3%[10 µM],-5%
CN(C)c1cc[n+](CC(=O)c2ccc(-c3ccccc3)cc2)cc1,u,16µM*,u,x,-77%,1%
CCn1cc(NC(=O)CCl)c(C)n1,u,-8%[9.22 µM],4.5µM*,x,-5%[10 µM],-10%
COC(=O)CN1C(=O)C(O)(CC(=O)c2cccc(Br)c2)c2ccccc21 (stereo not given),-6%,-4%,0.56µM*,-4%,-14%,-8%
O=C(CC(=O)c1ccccc1)c1ccccc1,x,x,-2%,u,-88%,u
CSc1nc2sc3c(c2c(=O)n1C)CCC(C)C3 (stereo not given),8%,-12%,25µM*,-11%,-31%,-14%
CCN(CC)S(=O)(=O)c1ccc(-c2nnc(SCC(C)=O)o2)cc1,-2%,7%,u,-21%,3%,-3%
